Source: PubChem
Only some compounds are listed: those with a hit (about 2.1% of all), similar ones and a draw of the others.
FUS suppressor – FUS proteinopathy suppression in yeast. S. cerevisiae FUS-expressing, growth rescue, OD600, 24 h. Potency, µM (doses to about 76.6 µM), hits mostly activators. hit rate 0.24% among 390,000. AID 1347120; note: nearly all actives have a fitted effect of over 55% in size
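Yeast expressing FUS under galactose induction, OD 0.005 in 2% galactose medium; compounds in a dilution series, 24 h at 30C. Growth rescue by absorbance at 600 nm; CP55940 positive control, DMSO negative.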
Abeta rescue – A-beta toxicity reversal in yeast | AID 1347071 | Potency, µM (highest dose often 46.1 µM), actives largely listed as activators | hit rate 0.063% among 410,000 | yeast expressing A-beta42, growth rescue, OD600, 48 h; response scale: 0% DMSO, 100% iron-clioquinol control; note: nearly all actives have a fitted effect of over 55% in size
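Yeast growth medium received pinned compounds, then yeast cells expressing toxic A-beta were added; plates incubated at 30 C for 48 hr. Growth read as absorbance at 600 nm, normalized to DMSO and equimolar FeCl3 plus clioquinol controls.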
aSyn rescue – rescues yeast growth from alpha-synuclein toxicity; Yeast expressing alpha-synuclein, growth rescue, BacTiter-Glo, 24 h; Potency, µM (top dose mostly 46.1 µM), actives largely listed as activators; hit rate 0.14% among 370,000; AID 652106; note: nearly all actives have a fitted effect of over 65% in size
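Readout is rescue of growth in alpha-synuclein-expressing yeast, so inhibitors of toxicity appear as activators. Growth after 24 hr at 30 deg C in galactose medium is quantified by luminescence.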
TDP43 rescue – inhibitors of TDP-43 toxicity in yeast; hit rate 1.8% among 410,000; TDP-43 expressing yeast growth rescue, BacTiter-Glo, 24 h; Potency, µM (titrated, usually from 46.1 µM), actives largely listed as activators; AID 652104; note: nearly all actives have a fitted effect of over 50% in size
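Galactose-induced TDP-43 yeast, OD600=0.02, compound pinned; 24 hr, 30 deg C; BacTiter-Glo luminescence for growth. Inhibitors of TDP-43 toxicity read as activators.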
Numbers stand for hits; ! = repeats disagree; [ ] = another dose, or the depositor's remark. Calls come from the whole dose curve; as a rule, active = well fitted curve in the direction sought with a large enough effect; inconclusive = small, poorly fitted or top-dose-only effect, or another doubt; inactive = no such curve, though single readings can be large; an effect the other way counts as inactive or inconclusive.

Results for O=C(COc1ccccc1)Nc1nc2c(s1)CCCC2 ?
FUS suppressor: inactive; Abeta rescue: inconclusive; aSyn rescue: inactive; TDP43 rescue: inactive

What do the screens show for `COc1ccc(-n2ncc3c(NCC(C)C)ncnc32)cc1`?
FUS suppressor: inactive; Abeta rescue: inactive; aSyn rescue: inactive; TDP43 rescue: 11µM

How did C=CCn1c(C2CC2)n[nH]c1=S do in these assays?
FUS suppressor: inactive; Abeta rescue: inactive; aSyn rescue: inactive; TDP43 rescue: inactive

What do the screens show for `Cc1ccc(S(=O)(=O)NC(=O)c2cc(C)n(-c3ccc(N(C)C)cc3)c2C)cc1`?
FUS suppressor: inconclusive; Abeta rescue: inactive; aSyn rescue: inactive; TDP43 rescue: 35µM

How did CCOC(=O)c1cccc(NS(=O)(=O)c2cc(-c3cnc(C4CC4)o3)ccc2C)c1 do in these assays?
FUS suppressor: inactive; Abeta rescue: inactive; TDP43 rescue: 20µM

Results for COc1ccc(NC(=O)C(=O)NCCc2csc3nc(-c4ccccc4F)nn23)cc1OC ?
FUS suppressor: inconclusive; Abeta rescue: inactive; TDP43 rescue: inactive

Results for COc1cccc(NC2=CC(=O)CC(C)(C)C2)c1 ?
FUS suppressor: inactive; Abeta rescue: inactive; aSyn rescue: inactive; TDP43 rescue: inactive

Results for O=C(c1cc2c(s1)-c1ccccc1OC2)N1CCN(c2ccccn2)CC1 ?
FUS suppressor: inactive; Abeta rescue: inactive; aSyn rescue: inconclusive; TDP43 rescue: inactive

How did O=C(CNc1cccc(S(=O)(=O)N2CCOCC2)c1)Nc1ccc(C(F)(F)F)cc1 do in these assays?
FUS suppressor: inactive; Abeta rescue: inactive; aSyn rescue: inactive; TDP43 rescue: inactive

Results for S=C(Nc1ccc(Cl)c(Cl)c1)N1CCCC1 ?
FUS suppressor: inactive; Abeta rescue: inactive; aSyn rescue: inactive; TDP43 rescue: 3.16µM

Results for Nc1nc(-c2cccs2)c(CC(=O)O)s1 ?
FUS suppressor: inactive; Abeta rescue: inactive; aSyn rescue: inactive; TDP43 rescue: inactive

How did CC(C)(C)OC(=O)N/N=C/c1cccc([N+](=O)[O-])c1 do in these assays?
FUS suppressor: inactive; Abeta rescue: inactive; aSyn rescue: inactive; TDP43 rescue: inactive

How did O=C(C[n+]1cc(-c2ccc(Cl)c(Cl)c2)n2c1CCC2)N1c2ccccc2Sc2ccccc21 do in these assays?
Abeta rescue: inactive; aSyn rescue: inactive; TDP43 rescue: inactive

What do the screens show for `COc1ccc(-c2cnc(C)o2)cc1S(=O)(=O)Nc1c(C)cc(C)cc1C`?
FUS suppressor: inactive; Abeta rescue: inactive; TDP43 rescue: 25µM

What do the screens show for `Cc1cccc(N2CCN(C(=O)COc3ccc4c(c3)CCC4)CC2)c1C`?
Abeta rescue: inactive; aSyn rescue: inactive; TDP43 rescue: inactive

Results for COc1cc(C=O)ccc1OCCOCCOc1c(C)cc(Cl)cc1Cl ?
FUS suppressor: inactive; Abeta rescue: inactive[9.22 µM]; aSyn rescue: inactive; TDP43 rescue: 22µM

What do the screens show for `CC(OC(=O)C1CSC2(c3ccc(F)cc3)CCC(=O)N12)C(=O)NC(N)=O` (stereo unspecified)?
FUS suppressor: inactive; Abeta rescue: inactive; aSyn rescue: inactive; TDP43 rescue: inactive

What do the screens show for `Cn1nc(C(=O)N2CCN(c3ccccc3)CC2)c2c1-c1ccccc1SC2`?
FUS suppressor: inactive; Abeta rescue: inactive; TDP43 rescue: inconclusive

What do the screens show for `COc1cccc2[nH]c(C(=O)NCC3CCCO3)cc12` (stereo unspecified)?
FUS suppressor: inactive; Abeta rescue: inactive; aSyn rescue: inactive; TDP43 rescue: inactive

How did CCN(c1ccccc1)c1cc(C)nc2ncnn12 do in these assays?
FUS suppressor: inactive; Abeta rescue: inactive; aSyn rescue: inactive; TDP43 rescue: inactive

What do the screens show for `Cc1ccc(-n2cnc3cc(C(=O)NCCC4=CCCCC4)ccc32)c(C)c1`?
FUS suppressor: inconclusive; Abeta rescue: inactive; TDP43 rescue: 25µM

How did Cc1ccc(Nc2nc(CSc3nnc(-c4ccc(F)cc4)n3C)cs2)cc1 do in these assays?
Abeta rescue: inactive; aSyn rescue: inactive; TDP43 rescue: 17.8µM

Results for CCc1ccc(-c2nc(CSCC(=O)N3CCN(c4ncccn4)CC3)c(C)o2)cc1 ?
FUS suppressor: inactive; Abeta rescue: inactive; aSyn rescue: inactive; TDP43 rescue: inactive

How did COc1ccc(OC)c(C(=O)Nc2c(O)ccc3ccccc23)c1 do in these assays?
FUS suppressor: inconclusive; Abeta rescue: inactive; aSyn rescue: inactive; TDP43 rescue: 11.2µM

Results for O=C(CSCc1ccc(Cl)cc1)Nc1ccc2c(c1)OCCO2 ?
FUS suppressor: inactive; Abeta rescue: inactive; aSyn rescue: inactive; TDP43 rescue: 11µM

What do the screens show for `COc1cccc2cc(-c3csc(NC(=O)CCC(=O)NCCCN4CCC(C)CC4)n3)c(=O)oc12`?
FUS suppressor: inactive; Abeta rescue: inactive; aSyn rescue: inactive; TDP43 rescue: inactive

What do the screens show for `CCOC(=O)Cn1nc(/C=C/c2ccc(C(C)C)cc2)ccc1=O`?
FUS suppressor: inconclusive; Abeta rescue: inactive; aSyn rescue: inactive; TDP43 rescue: 20µM

Results for COC(=O)[C@]12C[C@H](CC(=O)N3CCCCC3)C(=O)N(CCC3=CCCCC3)C1=C[C@H](C(C)C)O[C@@H]2C1CC1 ?
FUS suppressor: inactive

How did COc1ccc(-c2nc(NC(=O)c3[nH]c(C)c(C(C)=O)c3C)sc2C)cc1 do in these assays?
FUS suppressor: inactive; Abeta rescue: inactive; aSyn rescue: inactive; TDP43 rescue: 35µM

Results for CCc1nnc(NC(=O)CSc2nnc(-c3ccccc3O)n2CC)s1 ?
FUS suppressor: inactive; Abeta rescue: inactive; aSyn rescue: inactive; TDP43 rescue: inactive

Results for O=C(Oc1c(-c2ccccc2)c(=O)n2c3c(cccc13)CC2)c1cccc([N+](=O)[O-])c1 ?
FUS suppressor: inactive; Abeta rescue: 14µM; aSyn rescue: inconclusive; TDP43 rescue: inactive[1.82 µM]

What do the screens show for `Cc1cc(C)nc(SCC(=O)Nc2ccc(Br)cn2)n1`?
FUS suppressor: inactive; Abeta rescue: inactive; aSyn rescue: inactive; TDP43 rescue: inactive

Results for COc1ccc(Cl)cc1NC(=O)CN(C)C(=O)CSc1ccc2c(c1)OCCO2 ?
FUS suppressor: inactive; Abeta rescue: inactive; aSyn rescue: inactive; TDP43 rescue: 20µM

What do the screens show for `CCOC(=O)CSc1nnc2n(-c3ccccc3)c(=O)c3c4c(sc3n12)CC(C(C)(C)C)CC4` (stereo unspecified)?
FUS suppressor: inconclusive; Abeta rescue: inactive; TDP43 rescue: 35.5µM

How did Cc1ccc(C(C)C)c(OCC(=O)Nc2cccc(NC(=O)c3ccco3)c2)c1 do in these assays?
FUS suppressor: inactive; Abeta rescue: inactive; TDP43 rescue: 20µM

How did Cc1oc(-c2ccc(Cl)cc2)nc1CN1CCCC(C(=O)NCCc2ccccc2)C1 (stereo unspecified) do in these assays?
FUS suppressor: inactive; Abeta rescue: inactive; TDP43 rescue: inactive
